According to PubChem BioAssay (Tox21):
Inconclusive results are not listed. Active and inactive are the calls of the source. Calls follow the shape of the dose curve; as a rule, active = well fitted curve in the direction sought with a large enough effect in the repeat runs; inconclusive = weak or mixed curves; inactive = no such curve, though single readings can be large; an effect the other way counts as inactive or inconclusive.

Tests used:
[1] = qHTS RealTime-Glo MT Cell Viability Assay in HepG2 cells - 40 hour (AID 1224870); also: nearly all actives have a fitted effect of over 50% in size
Outline: (§1)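 HepG2 cells mixed with RealTime-Glo MT reagents (NanoLuc plus cell-permeant prosubstrate) were seeded at 600 cells/well, incubated 5 h at 37 C/5% CO2, then pinned with compounds in DMSO; nonlytic luminescence tracked viability during 40 h treatment.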

[2] = A CellTox Green Cytotoxicity Assay to monitor cytotoxicity in HEK293 cells - 40 hour (AID 1224871); also: nearly all actives have a fitted effect of over 45% in size
Outline: (§2)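 Tox21 screen in HEK293: membrane-impermeant cyanine dye fluoresces on binding dead-cell DNA; compound pinned 5 h post-seeding, plates held at 37 C, signal read repeatedly through 40 h.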

[3] = qHTS RealTime-Glo MT Cell Viability Assay in HEK293 cells - 16 hour (AID 1224872); also: top concentration of the series differs between compounds; nearly all actives have a fitted effect of over 50% in size
Outline: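 Assay medium contained NanoLuc luciferase plus cell-permeant prosubstrate, added with HEK293 cells at 600 cells/well. After 5 h at 37 C/5% CO2 compounds were added; plates stayed at 37 C for 40 h with serial luminescence reads.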

[4] = qHTS RealTime-Glo MT Cell Viability Assay in HepG2 cells - 8 hour (AID 1224873); also: nearly all actives have a fitted effect of over 55% in size
Outline: as §1

[5] = qHTS RealTime-Glo MT Cell Viability Assay in HEK293 cells - 40 hour (AID 1224874); settings: RealTime-Glo luminescence; max response: active compounds read low; also: nearly all actives have a fitted effect of over 50% in size
Outline: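 HEK293 + NanoLuc + prosubstrate, 600 cells/well; 5 h, 37 C/5% CO2; compound 23 nL in DMSO by pintool; 37 C; luminescence read at 0, 8, 16, 24, 32 and 40 h time points.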

[6] = A CellTox Green Cytotoxicity Assay to monitor cytotoxicity in HEK293 cells - 24 hour (AID 1224875); also: series mostly up to about 77 µM; nearly all actives have a fitted effect of over 45% in size
Outline: as §2

[7] = A CellTox Green Cytotoxicity Assay to monitor cytotoxicity in HepG2 cells - 16 hour (AID 1224876); also: nearly all actives have a fitted effect of over 45% in size
Outline: (§3)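 Measurements at 0, 8, 16, 24, 32 and 40 h of treatment captured CellTox Green fluorescence in HepG2 cells that had been co-plated with reagent and preincubated 5 h at 37 C/5% CO2.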

[8] = qHTS RealTime-Glo MT Cell Viability Assay in HepG2 cells - 32 hour (AID 1224877); also: nearly all actives have a fitted effect of over 55% in size
Outline: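 qHTS, HepG2, 600 cells/well, RealTime-Glo (NanoLuc + prosubstrate) added with cells; 5 h preincubation; DMSO compound addition; 37 C; luminescence at 0/8/16/24/32/40 h.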

[9] = A CellTox Green Cytotoxicity Assay to monitor cytotoxicity in HepG2 cells - 24 hour (AID 1224878); also: nearly all actives have a fitted effect of over 45% in size
Outline: as §3

[10] = A CellTox Green Cytotoxicity Assay to monitor cytotoxicity in HepG2 cells - 40 hour (AID 1224879); also: nearly all actives have a fitted effect of over 40% in size
Outline: as §3
% is scaled to controls: 0 for no effect and ±100 for the full control effect.

CN1[C@@H]2CC[C@H]1CC(NC(=O)n1c(=O)[nH]c3ccccc31)C2 (stereo partly specified)
inactive: Potency [1] | Potency [2] | Potency [3] | outcome [4] | max response [5] -2.86% | Potency [6] | Potency [7] | Potency [8] | Potency [9] | Potency [10]

C[C@H]1O[C@@H](n2cc(F)c(=O)[nH]c2=O)[C@H](O)[C@@H]1O
inactive: Potency [1] | Potency [2] | Potency [3] | outcome [4] | max response [5] 0.654% | Potency [6] | Potency [7] | Potency [9] | Potency [10]

CCn1cc(C(=O)O)c(=O)c2cc(F)c(N3CCN(C)CC3)cc21
inactive: activity change, negative = cytotoxic [1] 1.6% [at 15.8 µM] | cytotoxicity increase [2] -12.2% [at 15.8 µM] | activity change, negative = cytotoxicity [3] 4.51% [at 15.8 µM] | viability change, negative = cytotoxic [4] 2.21% [at 15.8 µM] | max response [5] -1.49% | activity change [6] -4.84% [at 15.8 µM, active compounds read high] | cytotoxicity increase [7] -8.46% [at 15.8 µM] | cytotoxicity [9] -13.3% [at 15.8 µM] | cytotoxicity increase [10] -14.4% [at 15.8 µM]

O=C(O)c1cccc(C(=O)O)n1
inactive: Potency [1] | Potency [2] | Potency [3] | outcome [4] | max response [5] -0.906% | Potency [6] | Potency [7] | Potency [9] | Potency [10]

Nc1[nH]c(=O)ncc1F
inactive: Potency [1] | Potency [2] | Potency [3] | outcome [4] | max response [5] 0.113% | Potency [6] | Potency [7] | Potency [8] | Potency [9] | Potency [10]

C=CCn1c(=O)n([C@@H]2O[C@H](CO)[C@@H](O)[C@H]2O)c2nc(N)[nH]c(=O)c21
inactive: Potency [1] | Potency [2] | Potency [3] | outcome [4] | max response [5] 3.44% | Potency [6] | Potency [7] | Potency [8] | Potency [10]

C#CC(C)(O)CC(C)C (stereo unspecified)
inactive: Potency [1] | Potency [2] | Potency [3] | outcome [4] | max response [5] 22.3% | Potency [6] | Potency [7] | Potency [8] | Potency [10]

CC(C)CCCCCCN
inactive: Potency [1] | Potency [2] | Potency [3] | outcome [4] | max response [5] -7.14% | Potency [6] | Potency [7] | Potency [8] | Potency [10]

OC[C@H]1O[C@@H]2O[C@H]3[C@H](O)[C@@H](O)[C@@H](O[C@H]4[C@H](O)[C@@H](O)[C@@H](O[C@H]5[C@H](O)[C@@H](O)[C@@H](O[C@H]6[C@H](O)[C@@H](O)[C@@H](O[C@H]7[C@H](O)[C@@H](O)[C@@H](O[C@H]8[C@H](O)[C@@H](O)[C@@H](O[C@H]9[C@H](O)[C@@H](O)[C@@H](O[C@H]1[C@H](O)[C@H]2O)O[C@@H]9CO)O[C@@H]8CO)O[C@@H]7CO)O[C@@H]6CO)O[C@@H]5CO)O[C@@H]4CO)O[C@@H]3CO
inactive: Potency [1] | Potency [2] | Potency [3] | outcome [4] | max response [5] 1.22% | Potency [6] | Potency [7] | Potency [8] | Potency [9] | Potency [10]

C#CC(O)C(CC)CCCC (stereo unspecified)
inactive: Potency [1] | Potency [2] | Potency [3] | outcome [4] | max response [5] 11.7% | Potency [6] | Potency [7] | Potency [8] | Potency [9] | Potency [10]

CC(C)(O)C(=O)c1ccc(OCCO)cc1
inactive: Potency [1] | Potency [2] | Potency [3] | outcome [4] | max response [5] 6.03% | Potency [6] | Potency [7] | Potency [9]

NS(=O)(=O)c1cc2c(cc1Cl)NC(CSCc1ccccc1)=NS2(=O)=O
inactive: Potency [1] | Potency [2] | Potency [3] | outcome [4] | max response [5] -0.803% | Potency [6] | Potency [7] | Potency [8] | Potency [10]

Cc1c(F)cc2c(=O)c(C(=O)O)cn3c2c1CCC3C (stereo unspecified)
inactive: Potency [1] | Potency [2] | Potency [3] | outcome [4] | max response [5] -0.802% | Potency [6] | Potency [7] | Potency [8] | Potency [9] | Potency [10]

OCc1ccccn1
inactive: Potency [1] | Potency [2] | Potency [3] | outcome [4] | max response [5] 11.2% | Potency [6] | Potency [7] | Potency [8] | Potency [10]

C=CCSCC1Nc2cc(Cl)c(S(N)(=O)=O)cc2S(=O)(=O)N1 (stereo unspecified)
inactive: Potency [1] | Potency [2] | Potency [3] | outcome [4] | max response [5] 10.2% | Potency [6] | Potency [7] | Potency [8] | Potency [9] | Potency [10]

NC(=O)c1ncn([C@@H]2O[C@H](CO)[C@@H](O)[C@H]2O)c1N
inactive: Potency [1] | Potency [2] | Potency [3] | outcome [4] | max response [5] -6.56% | Potency [6] | Potency [7] | Potency [9] | Potency [10]

C=C(C)C(=O)OCCCCCCCCCCCCCCCCCC
inactive: activity change, negative = cytotoxic [1] 13.1% [at 15.8 µM] | cytotoxicity increase [2] 0.266% [at 15.8 µM] | activity change, negative = cytotoxicity [3] 9.27% [at 15.8 µM] | viability change, negative = cytotoxic [4] -0.392% [at 15.8 µM] | max response [5] 3.5% | activity change [6] 0.0651% [at 15.8 µM, active compounds read high] | cytotoxicity increase [7] 3.12% [at 15.8 µM] | activity change, negative = cytotoxic [8] 6.06% [at 15.8 µM] | cytotoxicity [9] -0.0576% [at 15.8 µM] | cytotoxicity increase [10] 2.24% [at 15.8 µM]

CCCCCCCCCCCl
inactive: Potency [1] | Potency [2] | Potency [3] | outcome [4] | max response [5] 6.94% | Potency [6] | Potency [7] | Potency [8] | Potency [9] | Potency [10]

O=Cc1ccccc1[N+](=O)[O-]
inactive: Potency [1] | Potency [2] | Potency [3] | outcome [4] | max response [5] -5.52% | Potency [6] | Potency [7] | Potency [8] | Potency [9] | Potency [10]

CC(C)(O)c1ccccc1
inactive: Potency [1] | Potency [2] | Potency [3] | outcome [4] | max response [5] -10.8% | Potency [6] | Potency [7] | Potency [8] | Potency [10]

COC(=O)CCCCCCCCC(=O)OC
inactive: Potency [1] | Potency [2] | Potency [3] | outcome [4] | max response [5] 2.88% | Potency [6] | Potency [7] | Potency [8] | Potency [10]

CC(C)(C)CC(C)(C)N
inactive: Potency [1] | Potency [2] | Potency [3] | outcome [4] | max response [5] 11.1% | Potency [6] | Potency [7] | Potency [9] | Potency [10]
